AC50 and outcome data for 14 compounds are collected here from PubChem BioAssay (EPA / NIEHS).

Records with an inconclusive call do not appear. Active and inactive are the calls of the source. Rule for the calls, unless noted: active = hit-call score of the fitted dose curve at least 0.9, where 1 is the maximum; inconclusive = response in the unintended direction; inactive = score below 0.9.

The test system of one assay is SERPINA7 (gene 6906). The assay is described as follows: CCTE_GLTED_hTBG: CCTE's human Thyroxine-binding Globulin (TBG) Inhibition Assay, Great Lakes Toxicology and Ecology Division (GLTED) Lab (AID 2284343).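 Note: active chemicals lower fluorescence versus DMSO baseline by displacing probe.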 In outline: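 Measures how far test chemicals displace ANSA bound to purified human TBG. The read-out is fluorescence at 380 nm excitation and 475 nm emission, taken after 2 h of incubation.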

Assay [1] can be described thus: CCTE_Mundy_HCI_iCellGluta_NOG_NeuriteLength: CCTE's Neurite Outgrowth Assay in iCellGluta cells for Neurite Length, Mundy Lab (AID 2284318). The essentials:
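Automated high-content imaging of betaIII-tubulin (Alexa Fluor-488) and Hoechst-stained cells gave neurite length, normalized to the DMSO baseline.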

The nature of assay [2]: IUF_NPC1_cytotoxicity_72hr: Cytotoxicity Assessment at 72 hours in the Leibniz Research Institute for Environmental Medicine (IUF) Neural Progenitor Cell Proliferation Assay (NPC1) (AID 2284332).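 Note: rising LDH signal means more cytotoxicity.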 The essentials:
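hNPC spheres (fetal brain, gestational week 16-19) grown under proliferative EGF/FGF conditions, pH 7.2-7.6, were treated continuously for 72 h. Cytotoxicity came from LDH-coupled resazurin fluorescence in each well's supernatant.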

Assay [3] is described as follows: CCTE_Mundy_HCI_iCellGluta_NOG_NeuronCount: CCTE's Neurite Outgrowth Assay in iCellGluta cells for Neuron Count, Mundy Lab (AID 2284340).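 Note: cells fixed about 48 h after compound addition.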 The essentials:
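Neuron count read by automated high-content imaging of Hoechst 33342 and betaIII-tubulin/Alexa Fluor-488 labelling in human iPSC glutamatergic neurons. Activity fitted relative to DMSO.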

Assay [4] is described as follows: CCTE_Mundy_HCI_iCellGluta_NOG_NeuriteCount: CCTE's Neurite Outgrowth Assay in iCellGluta cells for Neurite Count, Mundy Lab (AID 2284342).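 Note: chemical exposure about 48 hours starting 2 hours after plating.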
The next assay deals with IYD (gene 389434). Kind of assay: CCTE_GLTED_hIYD: CCTE's human Iodotyrosine Deiodinase (xIYD) Inhibition Assay, Great Lakes Toxicology and Ecology Division (GLTED) Lab (AID 2284317).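 Note: cell-free human IYD enzyme made in baculovirus insect cells; iodide freed from monoiodotyrosine measured by cerium arsenite color change at 420 nm.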 In outline:
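First, recombinant human IYD (baculovirus-insect cells), MIT and chemical incubated 3 h. Next, iodide isolated on Dowex. Finally, Sandell-Kolthoff rate read at 420 nm, with platewise normalization to MNT and solvent controls.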

In assay [5] the test system is Brachyury (BRA) Protein Expression, Deisenroth Lab, TBXT (gene 6862). The assay is described as follows: CCTE_Deisenroth_DEVTOX-GLR_legacy_Bra: (Legacy) CCTE's DevTox GLR-Endo Assay Evaluation of Brachyury (BRA) Protein Expression, Deisenroth Lab (AID 2284329; active = hit-call score of the fitted dose curve at least 0.9, where 1 is the maximum; inactive = score below 0.9). In outline:
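RUES2-GLR human pluripotent cells differentiated 48 h with two 24-h-interval chemical exposures (1 nM - 200 uM, 10 points); fixed, nuclear-stained, imaged. Bra+ cell percentage (intensity 5x BMAD above pluripotent control median) fitted relative to 0.2% DMSO.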

A short description of assay [6]: CCTE_Deisenroth_DEVTOX-GLR_legacy_CellCount: (Legacy) Viability Assessment in CCTE's DevTox GLR-Endo Assay, Deisenroth Lab (AID 2284331; active = hit-call score of the fitted dose curve at least 0.9, where 1 is the maximum; inactive = score below 0.9). Conditions: actives raise or lower the signal. The essentials:
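RUES2-GLR human pluripotent cells were seeded 24 h, then differentiated 48 h with two compound doses at 24 h intervals (10-point, 1 nM - 200 uM). Fixed nuclei were imaged and counted; bidirectional fitting versus 0.2% DMSO.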

The subject of assay [7] is SRY-box transcription factor 17 (SOX17) Protein Expression, Deisenroth Lab, SOX17 (gene 64321). Kind of assay: CCTE_Deisenroth_DEVTOX-GLR_legacy_Sox17: (Legacy) CCTE's DevTox GLR-Endo Assay Evaluation of SRY-box transcription factor 17 (SOX17) Protein Expression, Deisenroth Lab (AID 2284341; active = hit-call score of the fitted dose curve at least 0.9, where 1 is the maximum; inactive = score below 0.9). The settings on record: actives raise or lower the signal. The essentials: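 Percent SOX17-positive cells, scored by high-content imaging as mean intensity exceeding pluripotent-control median by 5x BMAD, divided by cell count. Human RUES2-GLR endoderm differentiation, 48 h, two exposures 24 h apart, 1 nM–200 uM; DMSO-referenced bidirectional fitting.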

For assay [8], the system named is SRY-box transcription factor 2 (SOX2) Protein Expression, Deisenroth Lab, SOX2 (gene 6657). Kind of assay: CCTE_Deisenroth_DEVTOX-GLR_legacy_Sox2: (Legacy) CCTE's DevTox GLR-Endo Assay Evaluation of SRY-box transcription factor 2 (SOX2) Protein Expression, Deisenroth Lab (AID 2284346; active = hit-call score of the fitted dose curve at least 0.9, where 1 is the maximum; inactive = score below 0.9). In outline: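 RUES2-GLR human pluripotent cells seeded 24 h, then differentiated 48 h in defined media with two chemical doses 24 h apart (10-point, 1 nM–200 uM). Fixed, nuclear-stained, imaged; % Sox2+ cells (>5x BMAD over endoderm control median), DMSO-subtracted, fitted upward.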

The nature of assay [9]: CCTE_Deisenroth_5AR_NBTE_donor: CCTE's 5alpha-reductase NanoBRET Target Engagement Assay […], Deisenroth Lab (AID 2284319; active = hit-call score of the fitted dose curve at least 0.9, where 1 is the maximum; inactive = score below 0.9). Conditions: actives raise or lower the signal. The essentials:
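HEK293T cells were reverse transfected with an SRD5A2-NanoLuc vector for 20 h, exposed to test chemical (8 points, 10 nM - 29.9 uM) for 3 h, then testosterone tracer for 2 h more. Donor luminescence (460 nm) was read; bidirectional fit versus DMSO.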

Assay [10] is described as follows: CCTE_Deisenroth_5AR_NBTE_acceptor: CCTE's 5alpha-reductase NanoBRET Target Engagement Assay - Autofluorescence Screen, Deisenroth Lab (AID 2284321; active = hit-call score of the fitted dose curve at least 0.9, where 1 is the maximum; inactive = score below 0.9;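 note: compound fluorescence in the acceptor channel under 460 nm excitation flags autofluorescence artifacts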). Conditions: actives raise or lower the signal. In outline:
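Acceptor-channel fluorescence flags artifacts, with excitation fixed at 460 nm. Nominal 100 uM chemical samples were read in triplicate runs, and signal changes were fitted in both directions relative to DMSO.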
(In general: BRET reads energy transfer from a luciferase to a nearby fluorophore.)

The next assay relates to SRD5A2 (gene 6716). The assay is described as follows: CCTE_Deisenroth_5AR_NBTE_ratio: CCTE's 5alpha-reductase NanoBRET Target Engagement Assay - Ratio, Deisenroth Lab (AID 2284322; active = hit-call score of the fitted dose curve at least 0.9, where 1 is the maximum; inactive = score below 0.9). Conditions: actives raise or lower the signal. The essentials: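 Reverse-transfect HEK293T with pNLF1-C-SRD5A2, express 20 h. Pre-incubate cells with chemical 3 h (8-point series, 10 nM - 29.9 uM, duplicate). Add testosterone tracer, 2 h more. Add substrate/inhibitor, read donor and acceptor emission.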

Assay [11] can be described thus: TAMU_PeakParms_SingleDonor1434_Asystole: Texas A&M University (TAMU) 1.5-hr Human Induced Pluripotent Stem Cell (iPSC)-derived Cardiomyocytes Calcium (Ca+2) Flux Assay for Cardiotoxicity: Asystole (quiescence of beating) (AID 2284328). The essentials:
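Human iPSC-derived cardiomyocytes (donor 1434) were exposed to 0.2, 1, 10 and 100 uM compound in 0.5% DMSO for 90 min at 37C. Ca2+-dye fluorescence gave average peak frequency; POD is EC95, a 95% beat-rate drop versus DMSO.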

The nature of assay [12]: VALA_TUBHUV_Antagonist_TubuleLength: VALA Sciences human Umbilical Vein Endothelial Tubule Formation (TUBHUV) Antagonism Assay (AID 2284325). The essentials:
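HUVEC–HDF co-culture (1:3) pre-grown 3 days with 10 ng/ml VEGF, then 3 days with compound plus VEGF. Fixed, nuclear and CD31 stained; total tubule length by imaging versus 0.1% DMSO; suramin 100 uM positive control.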

A short description of assay [13]: VALA_TUBIPS_Antagonist_CellCount: Viability Assessment in the VALA Sciences human iPS-derived Endothelial Tubule Formation (TUBIPS) Antagonism Assay (AID 2284335). On the procedure: VALA_TUBIPS_Agonist is a cell-based, multiplexed assay that uses human iPS-derived endothelial cells (iPSC). Measurements were taken 72 hours after chemical dosing in a 96-well plate.VALA_TUBIPS_Antagonist_CellCount is the one of two assay components measured from the VALA_TUBIPS_Antagonist assay. It is designed to make measurements of viability, a form of viability reporter, as detected with fluorescence intensity signals by HCS Fluorescent Imaging technology. Data from the assay component VALA_TUBIPS_Antagonist_CellCount was analyzed at the endpoint, VALA_TUBIPS_Antagonist_CellCount, in the positive analysis fitting direction relative to DMSO as the negative control and baseline of activity. Using a type of viability reporter, loss-of-signal activity can be used to understand viability. To generalize the intended target to other relatable targets, this assay endpoint is annotated to the cell cycle intended target family, where the subfamily is cell count.
This HUVEC-HDF assay was designed to detect chemical suppression of tubulogenesis, i.e. antagonism. To measure tubulogenesis antagonism, HUVEC cells were co-cultured with HDF cells at a 1:3 ratio for 3-days in 10 ng/ml VEGF (i.e., favorable conditions with growth factors), then changed to assay medium containing 10 ng/ml VEGF and ToxCast compounds for an additional 3-day period. […]

Assay [14] can be described thus: VALA_MIGHUV1_ScratchOnly_WoundArea: VALA Sciences human Umbilical Vein Endothelial Cell Migration (MIGHUV) Assay, Area of Scratch Wound Inhibited Recovery (AID 2284336). The essentials:
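HUVEC monolayers (9000 cells/well) were scratched after 24 h, dosed within 30 min (six concentrations, triplicate, 0.1% DMSO), allowed 24 h recovery, then fixed. Hoechst-stained nuclei in the wound imaged; cytochalasin D as reference.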

Assay [15] in a line: VALA_TUBIPS_Agonist_CellCount: Viability Assessment in the VALA Sciences human iPS-derived Endothelial Tubule Formation (TUBIPS) Agonism Assay (AID 2284338).

The term AC50 denotes the midpoint of the concentration-response curve, whichever way the signal moves. In the case of `N#CSCSc1nc2ccccc2s1`, the AC50 with SERPINA7 (gene 6906) was 33.2 µM (active).
With `COc1c(Cl)ccc(Cl)c1C(=O)O`, in the assay with SERPINA7 (gene 6906), the AC50 was 47.7 µM (active).
Turning to `CCN(CC)C(=O)c1cccc(C)c1`, in assay [1], the AC50 was 50.5 µM (active). For the same compound, the call in assay [2], in assay [3] and in assay [4] was inactive.
Turning to `CCOC(=O)C(C)Oc1ccc(Oc2nc3ccc(Cl)cc3o2)cc1` (stereo not drawn), in the assay on IYD (gene 389434), the compound was classed as inactive.
With `OB(O)O`, the result in assay [5], in [6], in assay [7] and in [8] was inactive.
For the compound `C#CCOC(=O)[C@@H](C)Oc1ccc(Oc2ncc(Cl)cc2F)cc1`, the AC50 in [1] is 22 µM (active); in [4], 34 µM (active). In addition, the result in assay [2] and in [3] was inactive.
In the case of `CCN(Cc1c(F)cccc1Cl)c1c([N+](=O)[O-])cc(C(F)(F)F)cc1[N+](=O)[O-]`, the half-maximal activity concentration (AC50) in the assay on SERPINA7 (gene 6906) is 0.62 µM (active).
For `CCCCC(CC)COC(=O)c1ccccc1C(=O)O` (stereo not drawn), the result in assay [5] and in [8] was inactive. The AC50 is 112 µM (active) in [6], 100 µM (active) in assay [7] and 18.3 µM (active) in the assay on SERPINA7 (gene 6906).
On to `O=C(Nc1ccc([N+](=O)[O-])cc1Cl)c1cc(Cl)ccc1O`, for which the compound was classed as inactive (in [9]; in [10]; with SRD5A2 (gene 6716); in the assay on SERPINA7 (gene 6906)).
`O=C(O)c1ccccc1`: the result (in [9]; in assay [10]; with SRD5A2 (gene 6716); in assay [11]; in assay [2]) was inactive.
Consider `CCCN(CCC)C(=O)SCC`, for which the result in [1], in assay [2], in assay [3] and in [4] was inactive.
In the case of `O=C(O)C1(C(=O)Nc2ccc(Cl)cc2Cl)CC1`, the AC50 in the assay on SERPINA7 (gene 6906) was 66 µM (active).
For `c1ccc2[nH]c(-c3cscn3)nc2c1`, the outcome in assay [11] was inactive.
With `CC(C)(c1ccc(O)cc1)c1ccc(O)cc1`, the result (in the assay with IYD (gene 389434); in [11]; in assay [2]; in [13]; in assay [14]; in assay [15]) was inactive. The AC50 in assay [12] is 75.1 µM (active); in [5], 49.5 µM (active); in assay [6] it was 35.6 µM (active); in assay [7] it was 51.4 µM (active); with SERPINA7 (gene 6906), 12.4 µM (active); in assay [8] it was 50.7 µM (active).
